A selection: hits, their analogues and other compounds. The true share with any hit is near 19%.
AMA1-RON2 inh: qHTS for Inhibitors of AMA1-RON; Towards Development of Antimalarial Drug Lead: Primary Screen. Plasmodium falciparum AMA1 (3D7) - RON2 peptide interaction. AID 720542, 2013. Potency, µM (top dose mostly 58.2 µM), for inactives: at the highest dose activity change, negative = inhibition, actives largely listed as inhibitors. AlphaScreen AMA1-biotinylated RON2 peptide binding. 360,000 tested, 0.2% active;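 also: potency is read from the fitted curve at half-maximal effect; 0% = vehicle wells and -100% = peptide control; nearly all actives have a fitted effect of over 45% in size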
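AMA1 (3D7) with his tag at 25 nM final met compounds first, then biotinylated RON2 peptide at 25 nM; detection used donor plus acceptor beads, 10 µg/mL apiece, read by AlphaScreen after 30 min at room temperature.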
Pf growth 96h: Primary qHTS for delayed death inhibitors of the malarial parasite plastid, 96 hour incubation; P. falciparum luciferase reporter growth, 96 h; AID 504834, 2011; Potency, µM (titrated, usually from 28.7 µM), inactives show at the top dose activity change, negative = inhibition, actives largely listed as inhibitors; 320,000 tested, 6.9% active; also: potency is read from the fitted curve at half-maximal effect; % is scaled to controls: 0 for no effect and ±100 for the full control effect
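Plates of compound plus infected erythrocytes (2% hematocrit, 0.05% parasitemia final) incubate 96 hours, 37 C, 5% CO2. Detection reagent added; reduced luminescence from the parasites' luciferase reporter flags inhibition.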
Cycloheximide cs: Cycloheximide Counterscreen for Small Molecule Inhibitors of Shiga Toxin; cell reporter, cycloheximide protein synthesis inhibition counterscreen; max response, %; 300,000 tested, 12% active; in the data active = max response mostly above about 13%, no sharp cut-off; inactive = mostly below about 14%; also: read at 38.3 µM for the half of the compounds with a filed dose; 0% is about no effect
Shiga inhibitor: A qHTS for Small Molecule Inhibitors of Shiga Toxin; inhibition, % at 38.7 µM; 290,000 tested, 9.2% active; Vero cells, Shiga toxin protein synthesis inhibition reporter; in the data active = inhibition mostly above about 28%, no sharp cut-off; inactive = mostly below about 43%; also: 0% is about no effect
Pf growth 48h: Primary qHTS for delayed death inhibitors of the malarial parasite plastid, 48 hour incubation; Potency, µM (highest dose often 28.7 µM), inactives show at the highest dose activity change, negative = inhibition, hits mostly inhibitors; 310,000 tested, 5.9% active; P. falciparum luciferase growth in erythrocytes, 48 h; also: potency is read from the fitted curve at half-maximal effect; % is scaled to controls: 0 for no effect and ±100 for the full control effect
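First compound was added to culture medium, then infected red cells at 0.1% parasitemia and 2% hematocrit (final). After incubation at 37 C under 5% CO2, luciferase detection reagent was dispensed and light output recorded.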
SARS PLP yeast: qHTS of Yeast-based Assay for SARS-CoV PLP; Potency, µM (titrated, usually from 32.9 µM), for the others: at the highest dose activity, positive = growth rescue, actives largely listed as activators; 330,000 tested, 0.19% active; S. cerevisiae expressing SARS-CoV PLpro, growth rescue; calls by dose curve; also: potency is read from the fitted curve at half-maximal effect; 0% is about no effect; nearly all actives have a fitted effect of over 55% in size
* hit, by the source's call; i = inactive; ? = inconclusive; . = not tested or not shown; [ ] = remark or other dose. Unless noted, calls follow the shape of the dose curve; as a rule, active = well fitted curve in the direction sought with a large enough effect; inconclusive = small, poorly fitted or top-dose-only effect, or another doubt; inactive = no such curve, though single readings can be large; an effect the other way counts as inactive or inconclusive.

SMILES	AMA1-RON2 inh	Pf growth 96h	Cycloheximide cs	Shiga inhibitor	Pf growth 48h	SARS PLP yeast
CCOC(=O)C1=C(C)N(C)C(=O)NC1c1c(OC)ccc2ccccc12 (configuration not stated)	3%	-2%	1	1	22%	5%
C=C1C(n2cnc3c(=O)[nH]c(N)nc32)C[C@H](O)[C@H]1CO (some centres not stated)	.	6µM*	.	.	?	.
COc1ccccc1CCC(=O)N1CCN(S(=O)(=O)c2cccc(F)c2)CC1	12%	-20%	.	.	-23%	8%
COc1ccc(CN2CCN(c3ncnc4scc(-c5ccc(F)cc5)c34)CC2)cc1	-6%	9.3µM*	-4	-3	?	0%
CSc1nsc(SCC(=O)Nc2nc3ccccc3s2)n1	-12%	24%	30*	67*	5%	5%
COc1ccc(CC(NC(C)=O)C(=O)NC2CCN(S(=O)(=O)c3ccccc3)CC2)cc1OC (configuration not stated)	8%	5.2µM*	-4	16	1%	1%
CCOC(=O)CSC1=NC(=O)/C(=C\c2ccc(OC(C)=O)cc2)S1	-5%	189%	28*	120*	59%	-17%
CCOC(=O)C(C)Sc1nnc(-c2c[nH]c3ccccc23)n1C (configuration not stated)	-2%	?	11	10	.	-6%
Cc1cccc(NC(=O)CC23CC4CC(C2)CC(n2nnc(C)n2)(C4)C3)c1	4%	13µM*	-4	-11	?	4%
Cc1csc2nc(CNC(=O)c3ccco3)cn12	-6%	-9%	35*	56*	100%	3%
Cc1ccc(C)c(OCc2nc3ccccc3[nH]2)c1	-6%	351%	43*	88*	i	-6%
C#CCSc1nnc(-c2c[nH]c3ccccc23)n1C	0%	-23%	18*	2	?	1%
Cc1nc2ccccc2nc1-c1ccc([N+](=O)[O-])cc1	-4%	.	.	.	.	.
CCCN1C(=O)/C(=C/c2ccc(C)s2)NC1=S	1%	26%	20*	38	-6%	25%
CC(C)n1c(N2CCN(CC(=O)Nc3ccc4c(c3)OCCO4)CC2)nc2ccccc21	-2%	5.9µM*	-2	15	?	-17%
CCOC(=O)C[C@H]1c2ccc(C(F)(F)F)cc2S(=O)(=O)N1C(C)(C)C	28%	.	.	.	.	.
CCN(CC)S(=O)(=O)c1ccc(N2CCOCC2)c(NC(=O)c2cc3ccccc3o2)c1	-8%	.	.	.	.	.
Cc1cc(C)cc(C(=O)OCC(=O)NCc2cccs2)c1	11%	5%	7	-3	0%	-10%
O=C(Nc1nc(-c2ccc(Cl)cc2Cl)cs1)c1ccc(OCC2CCCO2)cc1 (configuration not stated)	-4%	?	-3	-2	-21%	1%
Nc1nnnn1CC(=O)N/N=C/c1ccccn1	107%	-1%	1	-8	13%	1%
CC1=CC2=NC(=O)CC(C)(C(=O)N(CC(=O)NC(C)(C)C)Cc3cccs3)N2C=C1 (configuration not stated)	-3%	36%	-2	-7	1%	1%
Cc1ccc(C(=O)c2cccc(N)c2)cc1C	-10%	-4%	-10	-15	35%	1%
COc1ccc(C(=O)N[C@H]2COC(C)(C)O[C@H]2c2ccccc2)cc1	-8%	?	12	10	11%	-4%
CN(C)S(=O)(=O)c1cccc(C(=O)Nc2ccccc2[N+](=O)[O-])c1	?	-5%	18*	51*	41%	4%
Cc1ccc(S(=O)(=O)N/N=c2\sc3ccccc3n2C)cc1	19%	-12%	-7	-11	7%	-24%
SMILES	AMA1-RON2 inh	Pf growth 96h	Cycloheximide cs	Shiga inhibitor	Pf growth 48h	SARS PLP yeast
O=C(NCc1ccco1)c1ccc(OCC2CCCO2)cc1 (configuration not stated)	1%	.	20*	23	1%	3%
COc1ccc(CC(NC(C)=O)C(=O)NC2CCN(S(=O)(=O)c3cccc4ccccc34)CC2)cc1OC (configuration not stated)	0%	13µM*	-2	-1	.	7%
C[C@H](CO)N1C[C@H](C)[C@@H](CN(C)S(=O)(=O)c2ccccc2F)Oc2ncc(Br)cc2C1=O	-5%	.	.	.	.	.
Brc1ccc(-c2nc(-c3ccccn3)no2)o1	10%	?	14*	-6	188%	-15%
CN(C(=O)c1c[nH]c(=O)cc1C(F)(F)F)c1ccc(Cl)c(Cl)c1	2%	-108%	-2	17	12µM*	0%
COc1ccc(N2C(=O)CC(=O)NC2=O)cc1	-4%	-5%	-2	-9	28%	0%
Cc1cc2nn(-c3cccc4ccccc34)nc2cc1NC(=O)c1cccs1	18%	7.4µM*	11	13	.	-6%
CCN1C(=O)c2ccccc2Sc2ccc(C(=O)NCCCN3CCCCC3)cc21	1%	10µM*	-7	-9	-17%	0%
CSCc1ccc(C(=O)NCC(c2cccs2)N2CCOCC2)cc1 (configuration not stated)	12%	-17%	.	.	?	2%
CN(CCOc1ccc(Br)cc1)CC(O)c1ccccc1 (configuration not stated)	?	-13%	5	-12	?	0%
Cc1cc(C)cc(C(=O)N(C)[C@H](Cc2ccc(-c3ccccc3)cc2)C(=O)N[C@@H](Cc2c[nH]c3ccccc23)C(=O)O)c1	.	.	-3	-4	.	.
CCc1cccc(CC)c1C(OC(C)=O)c1cccnc1 (configuration not stated)	-8%	.	.	.	.	.
COCCN(C(=O)Nc1ccc(F)cc1F)c1nc2ccccc2s1	32%	-4%	34*	48*	83%	-3%
Clc1ccccc1C1=Nn2c(nnc2-c2ccco2)SC1	-25%	11%	-2	8	6%	1%
Cc1csc(NC(=O)c2cccn2C)n1	-9%	317%	62*	102*	281%	-7%
COc1cc(NS(=O)(=O)c2ccc(NS(=O)(=O)c3ccc(C)cc3)cc2)nc(OC)n1	16%	1.9µM*	-2	-6	9%	0%
COCCN(C(=O)COC(=O)/C=C/c1ccc2ccccc2n1)c1c(N)n(Cc2ccccc2)c(=O)[nH]c1=O	-8%	?	11*	36	?	2%
COC(=O)c1[nH]c2ccc(C)cc2c1NC(=O)Nc1ccc(OC)cc1	4%	47%	19*	40	43%	6%
CCOC(=O)c1c(/N=C/N(C)C)sc2c1CCC2	7%	21%	-1	-7	24%	-3%
Cc1cc(C)c(C(=O)CSc2nnc(C)c(=O)[nH]2)cc1C	9%	-11%	48*	95*	1%	1%
O=C1C(NS(=O)(=O)c2cccs2)=C(N2CCN(c3cccc(Cl)c3)CC2)C(=O)c2ccccc21	?	.	-3	-24	12µM*	4%
O=C(O)C1CCC(Cn2c(SCc3cc(=O)n4cc(Cl)ccc4n3)nc3ccsc3c2=O)CC1 (configuration not stated)	-1%	-26%	-5	-19	-13%	0%
CC(C)CCC(=O)OC1CCC2C3CCC4=CC(=O)CC[C@]4(C)C3CC[C@]12C (some centres not stated)	.	12µM*	.	.	13µM*	.
Cc1ccc(C(=O)N/N=C/c2ccc3c(c2)OCO3)o1	-1%	-18%	63*	60*	108%	-7%
CCCc1nnc(SCC(=O)O)n1CC	2%	9%	1	-4	?	1%
